Source: the supplement of paper PMC10515830
Counter-ions that a name gives are not always drawn.

How the values were obtained:
Conditions in all cases: 10 µM; exposure time 6 h
[1] = tested on: Danio rerio larvae (5 dpf); assay: difference in excitability vs DMSO (percentage points); higher = more excitable than DMSO
Procedure, shortened: (§1)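 In 96-well plates, 48 wild-type zebrafish larvae aged 5 dpf per compound received 100 µL egg water with library compound at 10 µM final for 6 h. Three hours into this, a 3-h programme of moving lines and 100 ms, 400Hz tones ran at 28.5 ℃ while plates were photographed every 6 s. Z-LaP Tracker scored the behaviours, and each is given as the compound mean minus the vehicle control mean in percentage points.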

[2] = tested on: Danio rerio larvae (5 dpf); assay: difference in startle response vs DMSO (percentage points); higher = stronger startle than DMSO
Procedure, shortened: as §1

[3] = tested on: Danio rerio larvae (5 dpf); assay: difference in activity during first hour vs DMSO (percentage points); higher = more activity than DMSO
Procedure, shortened: as §1

[4] = tested on: Danio rerio larvae (5 dpf); assay: difference in habituation to acoustic stimuli vs DMSO (percentage points); higher = more habituation than DMSO
Procedure, shortened: as §1

[5] = tested on: Danio rerio larvae (5 dpf); assay: difference in combined optomotor response to red, green and blue moving lines vs DMSO (percentage points); higher = stronger optomotor response than DMSO
Procedure, shortened: as §1

Structure (SMILES): NC(=O)NO [Hydroxyurea]
- difference in excitability [1]: -1.52
- difference in startle response [2]: 8.36
- difference in activity during first hour [3]: 2.09
- difference in habituation to acoustic stimuli [4]: 5.31
- difference [5]: 3.68

Structure (SMILES): COC(=O)[C@H](c1ccccc1Cl)N1CCc2sccc2C1 (racemic) [(±)-Clopidogrel (hydrochloride)]
- difference in excitability [1]: 11.3
- difference in startle response [2]: 3.2
- difference in activity during first hour [3]: -4.36
- difference in habituation to acoustic stimuli [4]: -3.13
- difference [5]: 8.08

Structure (SMILES): Cc1ccc(C(=O)Nc2ccc(CN3CCN(C)CC3)c(C(F)(F)F)c2)cc1C#Cc1cnc2cccnn12 [Ponatinib]
- difference in excitability [1]: 7.08
- difference in startle response [2]: -6.04
- difference in activity during first hour [3]: -11
- difference in habituation to acoustic stimuli [4]: -7.62
- difference [5]: -12.5

Structure (SMILES): CC[C@H]1OC(=O)[C@H](C)[C@@H](O[C@H]2C[C@@](C)(OC)[C@@H](O)[C@H](C)O2)[C@H](C)[C@@H](O[C@@H]2O[C@H](C)C[C@H](N(C)C)[C@H]2O)[C@](C)(O)C[C@@H](C)C(=O)[C@H](C)[C@@H](O)[C@]1(C)O [Erythromycin]
- difference in excitability [1]: 4.99
- difference in startle response [2]: -6.73
- difference in activity during first hour [3]: 13.1
- difference in habituation to acoustic stimuli [4]: -0.584
- difference [5]: 9.53

Structure (SMILES): Clc1ccc2c(c1)CCc1cccnc1C2=C1CCNCC1 [Desloratadine]
- difference in excitability [1]: 10.4
- difference in startle response [2]: 3.48
- difference in activity during first hour [3]: 2.87
- difference in habituation to acoustic stimuli [4]: -2.42
- difference [5]: 1.86

Structure (SMILES): Cc1[nH]cnc1CN1CCc2c(c3ccccc3n2C)C1=O [Alosetron (hydrochloride)]
- difference in excitability [1]: -3.91
- difference in startle response [2]: 3.08
- difference in activity during first hour [3]: 8.78
- difference in habituation to acoustic stimuli [4]: 3.46
- difference [5]: 8.63

Structure (SMILES): C[C@H](CS)C(=O)N1CCC[C@H]1C(=O)O [Captopril]
- difference in excitability [1]: 1.66
- difference in startle response [2]: -4.09
- difference in activity during first hour [3]: -5.55
- difference in habituation to acoustic stimuli [4]: -3.07
- difference [5]: 1.64

Structure (SMILES): CNC(=O)c1cc(Oc2ccc(NC(=O)Nc3ccc(Cl)c(C(F)(F)F)c3)cc2)ccn1 [Sorafenib]
- difference in excitability [1]: 19.5
- difference in startle response [2]: -6.25
- difference in activity during first hour [3]: -3.15
- difference in habituation to acoustic stimuli [4]: -3.01
- difference [5]: -2.71

Structure (SMILES): CCOC(=O)[C@@](C)(N)Cc1ccc(O)c(O)c1 [Methyldopate]
- difference in excitability [1]: 14.5
- difference in startle response [2]: 1.24
- difference in activity during first hour [3]: -2.29
- difference in habituation to acoustic stimuli [4]: -2.04
- difference [5]: -2.04

Structure (SMILES): C=C(c1ccc(C(=O)O)cc1)c1cc2c(cc1C)C(C)(C)CCC2(C)C [Bexarotene]
- difference in excitability [1]: 7.21
- difference in startle response [2]: 1.4
- difference in activity during first hour [3]: -13.5
- difference in habituation to acoustic stimuli [4]: -4.93
- difference [5]: -11

Structure (SMILES): NNCCc1ccccc1 [Phenelzine (sulfate)]
- difference in excitability [1]: -5.16
- difference in startle response [2]: 2.45
- difference in activity during first hour [3]: -14.5
- difference in habituation to acoustic stimuli [4]: 5.81
- difference [5]: 2.16

Structure (SMILES): C[C@H](N[C@@H](CCc1ccccc1)C(=O)O)C(=O)N1CCC[C@H]1C(=O)O [Enalaprilat (hydrate)]
- difference in excitability [1]: -0.583
- difference in startle response [2]: -2.87
- difference in activity during first hour [3]: 9.36
- difference in habituation to acoustic stimuli [4]: 1.38
- difference [5]: 1.55

Structure (SMILES): O=C1CCCC(=O)C1C(=O)c1ccc(C(F)(F)F)cc1[N+](=O)[O-] [Nitisinone]
- difference in excitability [1]: -4.15
- difference in startle response [2]: -6.23
- difference in activity during first hour [3]: 19.7
- difference in habituation to acoustic stimuli [4]: -0.151
- difference [5]: 0.618

Structure (SMILES): CN(C)c1cc(NC(=O)CNC(C)(C)C)c(O)c2c1C[C@H]1C[C@H]3[C@H](N(C)C)C(O)=C(C(N)=O)C(=O)[C@@]3(O)C(O)=C1C2=O [Tigecycline]
- difference in excitability [1]: 18.8
- difference in startle response [2]: 1.45
- difference in activity during first hour [3]: -22.5
- difference in habituation to acoustic stimuli [4]: -5.95
- difference [5]: -3.12

Structure (SMILES): Cn1cnc([N+](=O)[O-])c1Sc1ncnc2[nH]cnc12 [Azathioprine]
- difference in excitability [1]: -3.13
- difference in startle response [2]: 3.25
- difference in activity during first hour [3]: -3.18
- difference in habituation to acoustic stimuli [4]: 4.62
- difference [5]: 1.19

Structure (SMILES): COc1ccc2cc(CCC(C)=O)ccc2c1 [Nabumetone]
- difference in excitability [1]: 0.732
- difference in startle response [2]: -0.884
- difference in activity during first hour [3]: 1.19
- difference in habituation to acoustic stimuli [4]: -1.53
- difference [5]: 0.192

Structure (SMILES): C[C@@H](NCCCc1cccc(C(F)(F)F)c1)c1cccc2ccccc12 [Cinacalcet (hydrochloride)]
- difference in excitability [1]: -1.68
- difference in startle response [2]: 0.605
- difference in activity during first hour [3]: 10.2
- difference in habituation to acoustic stimuli [4]: -9.83
- difference [5]: -16.5

Structure (SMILES): O=C(O)c1cc(/N=N/c2ccc(S(=O)(=O)Nc3ccccn3)cc2)ccc1O [Sulfasalazine]
- difference in excitability [1]: 11.1
- difference in startle response [2]: 2.87
- difference in activity during first hour [3]: 12.9
- difference in habituation to acoustic stimuli [4]: -2.35
- difference [5]: 4.25

Structure (SMILES): Cc1ccc(S(=O)(=O)NC(=O)NN2CCCCCC2)cc1 [Tolazamide]
- difference in excitability [1]: 7.01
- difference in startle response [2]: 21.4
- difference in activity during first hour [3]: 4.59
- difference in habituation to acoustic stimuli [4]: 2.23
- difference [5]: 9.69

Structure (SMILES): Cc1cccc(C)c1OCC(=O)N[C@@H](Cc1ccccc1)[C@@H](O)C[C@H](Cc1ccccc1)NC(=O)[C@H](C(C)C)N1CCCNC1=O [Lopinavir]
- difference in excitability [1]: 10.5
- difference in startle response [2]: -2.95
- difference in activity during first hour [3]: -0.504
- difference in habituation to acoustic stimuli [4]: -4.82
- difference [5]: -0.255

Structure (SMILES): CN(CCOc1ccc(CC2SC(=O)NC2=O)cc1)c1ccccn1 (stereo not given) [Rosiglitazone]
- difference in excitability [1]: 6.79
- difference in startle response [2]: -7.02
- difference in activity during first hour [3]: 26.9
- difference in habituation to acoustic stimuli [4]: -12.6
- difference [5]: -6.71

Structure (SMILES): COc1cc2/c(=N/c3ccc(Br)cc3F)nc[nH]c2cc1OCC1CCN(C)CC1 [Vandetanib]
- difference in excitability [1]: 12.1
- difference in startle response [2]: -1.93
- difference in activity during first hour [3]: -4.76
- difference in habituation to acoustic stimuli [4]: 5.41
- difference [5]: 6.09

Structure (SMILES): NC[C@H]1CC[C@H](C(=O)O)CC1 [Tranexamic Acid]
- difference in excitability [1]: 6.95
- difference in startle response [2]: 8.18
- difference in activity during first hour [3]: 13.1
- difference in habituation to acoustic stimuli [4]: 1.19
- difference [5]: 10.9
